Experimental data from ChEMBL document CHEMBL3988442, “University of Dundee, Small-Polar-MMV Screening Library” (2021).
In all, about 48,000 compounds went through this assay and about 13,000 (27%) showed an effect of 50% or more. This is one part of the list.

Tested on: Wolbachia pipientis
Assay: Anti-Wolbachia Cell-Based Screen
Type: functional
Design: scale not given: in the data most compounds retested in dose-response had high values
Conditions: 5 µM

Row | SMILES | Percent Effect [%]
1 | Cc1ccc(CN2CCc3ncnc(OC(C)C)c3CC2)s1.O=C(O)C(F)(F)F | -2.547
2 | CN(Cc1ccco1)C(=O)Nc1ccc(=O)n(C)c1 | 2.905
3 | CCC(O)CN1CCN(C(=O)c2sccc2C(C)C)CC1 (stereo unspecified) | 113.4
4 | CCOc1ccc(C(=O)CCC(=O)NCc2csc(N)n2)cc1C | 5.175
5 | N#Cc1ccc(Cn2cncn2)c(F)c1 | -14.63
6 | CCC(C)(NCC(=O)OC)c1nc(C)cs1 (stereo unspecified) | 4.251
7 | CS(=O)(=O)NC[C@]12COC[C@H]1CN(C(=O)C1CC=CC1)C2 | 99.92
8 | CC1CN(c2cc(CNCc3cccc4c3OCCO4)ccn2)CCO1 (stereo unspecified) | -31.92
9 | Cc1cc(NC(=O)CN2CCc3nn(C)c(=O)cc3C2)no1 | -3.841
10 | CCn1cnnc1C1CCN(C(=O)c2cc3c(s2)CCC3)CC1 | -8.588
11 | CN(CC(=O)N1CCCC1)Cc1nc2c(cnn2C)c(=O)[nH]1 | 28.73
12 | CCC(NC1CSCCSC1)c1ccc(S(C)(=O)=O)cc1 (stereo unspecified) | 107.2
13 | COc1ccc(OC)c(CNc2nnc(C(C)(C)C)o2)c1 | 112.6
14 | COc1ncc(C2CC(=O)NCc3nc4ccccn4c32)cn1 (stereo unspecified) | 2.979
15 | COCCN1CCN(CC(=O)N(C)Cc2ccccc2)CC1C (stereo unspecified) | 2.857
16 | Cc1nc(COCc2nc3c(o2)CN(C(=O)c2ccoc2)C3)cs1 | 0.193
17 | CCCN(Cc1cccc(OCCO)c1)Cc1ccccc1OC | 8.157
18 | CCn1c(CC2CCN(C(=O)c3cc(C(C)C)n[nH]3)CC2)n[nH]c1=O | -9.861
19 | CN(C)S(=O)(=O)N1C[C@H]2CCC[C@@]2(COCC2CCOCC2)C1 | -9.423
20 | CN1CCN(c2ncnc3c2CCN(c2ncc(F)cn2)CC3)CC1.O=C(O)C(F)(F)F | 6.683
21 | O=C(NCC1(O)CCC1)c1c(O)cc(Cl)cc1Cl | 97.98
22 | CN(C(=O)CCc1ccsc1)S(C)(=O)=O | -3.197
23 | CCC(CC)c1cc(CNC(=O)N2CCC(CO)CC2)on1 | 3.231
24 | CCc1nc(C)c(CN2CCN(c3ncnc4scc(C)c34)CC2)[nH]1 | -4.164

Row | SMILES | Percent Effect [%]
25 | Cc1noc(C)c1C1CCCN1CCC(=O)N1CCc2ccccc2C1 (stereo unspecified) | -8.027
26 | COc1ccc(OC)c(CN(C)c2ncc(S(N)(=O)=O)s2)c1 | -0.04358
27 | C1CC(N2C[C@@H]3COC[C@]3(COCC3CCOCC3)C2)C1.O=C(O)C(F)(F)F | 101.5
28 | O=C(C1CC1)N1CC2(CCN(CC3CC3)CC2)c2cc(F)ccc21.O=C(O)C(F)(F)F | -39.82
29 | CC(=O)N(C)c1nc(Cn2nnnc2C(C)(C)C)cs1 | 75.49
30 | Cc1cc(C(=O)N2CCCC3(C=Cc4ccccc4O3)CC2)cc(=O)[nH]1 (stereo unspecified) | 7.842
31 | Cc1nnc(SCC(=O)N2CCc3[nH]nc(C4CCC4)c3C2)o1 | -25.51
32 | Cc1cccc(C(=O)N2CCN(S(C)(=O)=O)[C@@H]3CS(=O)(=O)C[C@@H]32)n1 | -7.495
33 | CCn1nccc1CNc1[nH]cnc2nncc1-2 | 87.91
34 | CC(CN1CCN(C)CC1)NC(=O)c1cc(Cl)c2c(c1)OCO2 (stereo unspecified) | -52.56
35 | CCOc1cc2c(cc1C(=O)O)CCC2 | -16.22
36 | CNC(=O)c1ccc(CN2CCN(C3=NCC(C)(C)S3)CC2)cc1 | 129.2
37 | COCCN1CCCC2(CCN(c3ncc(Cl)cc3Cl)C2)C1=O (stereo unspecified) | 5.155
38 | Cc1cnc(CN(C)C2CCN(CC(=O)N(C)c3nccs3)C2)o1 (stereo unspecified) | -8.119
39 | COCc1nc(CN2CC(=O)N(C)c3ccccc3C2=O)no1 | -2.193
40 | Cc1ccsc1C(=O)NCCCn1nc2ccccn2c1=O | -12.31
41 | Cc1ccc(-c2nnc(CN3CCN(c4ccccn4)CC3)o2)cc1 | 118.2
42 | Cc1cc(C)nc(Nc2cccc(C3CCCN(S(C)(=O)=O)C3)n2)n1 (stereo unspecified) | 85.5
43 | CCN1CCC2(CC1)c1nc[nH]c1CCN2S(C)(=O)=O | -21.15
44 | Cc1nc(CN2C(=O)C[C@H]3[C@H]2CCN3C2CCOC2)cs1.O=C(O)C(F)(F)F (stereo partly specified) | 104.4
45 | O=C(Cc1cnn(-c2ccccc2)n1)NC1CCOCC1 | 19.75
46 | COc1cc(Cl)c(NC(=O)NCCn2cccc2)cc1OC | -6.144
47 | O=C(NCCc1ccccc1)NCC(O)c1cccc(F)c1 (stereo unspecified) | 91.4
48 | CCS(=O)(=O)N1CCC(c2nnc(C3CC3)o2)CC1 | -10.63

Row | SMILES | Percent Effect [%]
49 | CC(C)(C)OC(=O)Cn1cccc(S(=O)(=O)N2CCCC2)c1=O | 1.983
50 | O=C([C@H]1COC[C@H]2CN(CC3CCC3)C[C@H]21)N1CCOCC1 | -17.46
51 | O=C(c1cc(F)cc(F)c1)N1CCC2(CC1)CC2 | 32.79
52 | Cc1noc2nc3c(c(C(=O)/N=c4\[nH]ncs4)c12)CCC3 | 123.1
53 | COc1ccc(CC(C)(O)CNC(=O)NCc2cccs2)cc1 (stereo unspecified) | -12.02
54 | CC(C)c1nc(C2CCCN(c3nccc(C(F)(F)F)n3)C2)no1 (stereo unspecified) | 4.176
55 | COCCO[C@H]1CCN(c2ccc(C)nn2)[C@H]1Cc1cnn(C)c1 | 102.2
56 | CN(CC(=O)N(C)C)Cc1ccc(C#N)cc1F | -6.679
57 | CN(C)CCO[C@H]1CN(CC2CC2)[C@@H]2CCCO[C@H]12.O=C(O)C(F)(F)F.O=C(O)C(F)(F)F | 109
58 | NC(=O)COc1cccc(C(=O)N2CCCC(n3cccn3)C2)c1 (stereo unspecified) | -6.954
59 | CN1CCC(N[C@@H]2CO[C@H](CNC(=O)C3CCCC3)[C@H]2O)CC1 | -10.26
60 | CC(C)(C)CN1CC[C@H](c2nnc(Cc3c[nH]c4ccccc34)o2)C1 | 1.678
61 | COCCOc1ccccc1C(=O)Nc1c(C)cnn1CC1CC1 | 0.1744
62 | CN(Cc1cccnc1)Cc1cn2c(n1)CN(C1CCOC1)CC2.O=C(O)C(F)(F)F.O=C(O)C(F)(F)F.O=C(O)C(F)(F)F (stereo unspecified) | 86.19
63 | Cn1cc(CN2CCC(CCC(=O)NCc3ccc(F)cc3)CC2)cn1 | -6.777
64 | CC(C)c1nc(C2CCCN2Cc2ccno2)no1 (stereo unspecified) | -3.719
65 | Cn1cnnc1C1CCCN(C(=O)NCc2ccccc2)C1 (stereo unspecified) | -1.027
66 | CCN1CCn2c(C)cnc2C12CCN(C(=O)c1ccco1)CC2.O=C(O)C(F)(F)F.O=C(O)C(F)(F)F | 97.51
67 | Cc1ccc2nc(CN3CCC(O)(Cn4ccnc4)CC3)cc(O)c2c1 | -4.196
68 | c1ccc(CNC2CCc3ncnn3C2)nc1 (stereo unspecified) | -4.327
69 | CC(C)C(C)NC(=O)c1cccn1Cc1cccnc1 (stereo unspecified) | -0.09991
70 | O=C(NCc1ccco1)[C@@H]1C[C@H]2OCC[C@H]2N(c2ncc(F)cn2)C1 | 12.25
71 | O=C(C1CC=CC1)N1CCCn2nnc(CNc3ncccn3)c2C1 | 108.6
72 | CCNC(=O)N1C[C@@H](NC(C)=O)[C@H](c2ccc(C)o2)C1 | -5.007

Row | SMILES | Percent Effect [%]
73 | Cc1ncc2c(n1)CCN(Cc1ncc(C(C)(C)C)o1)C2 | 1.311
74 | CCS(=O)(=O)N1CCOC2(COCCN(c3nccs3)C2)C1 (stereo unspecified) | 11.05
75 | CN(C)c1ncc(-c2cc(C(=O)N3CCCC3)n(CC3CC3)c2)cn1 | 121.7
76 | Cc1cc(C(=O)N2CCc3nnc(N(C)C)cc3C2)c(C)n1C1CC1 | 2.988
77 | Cc1c(CNCC(C)Oc2cccnc2)c2ccccc2n1CC(N)=O (stereo unspecified) | 60.46
78 | CC1(C)[C@H](Cc2cc(CN3CCOCC3)on2)C[C@@H]1NC(=O)C1CCC1 | 3.49
79 | c1ccc(Cc2noc(CN3CCCC3C3CCCCC3)n2)cc1 (stereo unspecified) | 35.45
80 | CC(NC(=O)CN1CCN(Cc2ccc(Br)s2)CC1)c1ccccc1 (stereo unspecified) | -2.941
81 | CC1=C(CCN2C[C@H](O)[C@@H](N3CCOCC3)C2)C(C)(C)CCC1 | 0.7691
82 | Cn1ccnc1C1(O)CCCN(Cc2ccncc2)CC1 (stereo unspecified) | 94.34
83 | CCN1CC(C(=O)NCc2nn(CC)c3ccccc23)CCC1=O (stereo unspecified) | 10.79
84 | Cc1[nH]ncc1CCCNC(=O)Nc1ccc2c(c1)OC1(CCCC1)O2 | -12.99
85 | Cc1nc(CN2CCCC(Cn3cc(CCO)nn3)C2)c2ccccn12 (stereo unspecified) | -4.112
86 | Cc1noc(C(C)N2CCN(CCCN3CCCC3=O)CC2)n1 (stereo unspecified) | 8.407
87 | Cc1csc(CNC(=O)N(C)Cc2nnc3n2CCC3)n1 | -16.98
88 | O=C(NC1CCCN(c2ccccc2F)C1)c1ccon1 (stereo unspecified) | 18.57
89 | Cc1cn2c(CN(C)C(=O)c3cnc(N)c(Cl)c3)c(C)nc2s1 | 7.837
90 | CN(C)CC1CN(Cc2cccc(C#N)c2)Cc2nccn2C1.O=C(O)C(F)(F)F.O=C(O)C(F)(F)F (stereo unspecified) | 95.93
91 | COc1ccc(OCc2cc(C(=O)N3CCSCC3)n[nH]2)c(Cl)c1 | -44.95
92 | CC(C)CS(=O)(=O)N1C[C@H]2C[C@H](C(=O)N3CCN(C)CC3)[C@@H](C1)O2.O=C(O)C(F)(F)F | 100.5
93 | CC(=O)N1CC[C@H]2CC(=O)N(C3CCCCC3)CC[C@H]2C1 | -3.423
94 | COc1ccc(C(=O)N2CC[C@@H]3[C@H](CC2)N(C)CCS3(=O)=O)cc1.O=C(O)C(F)(F)F | 3.653
95 | CC(=O)N1CCC(C(=O)N(C)[C@@H]2CCC[C@@H](N3CCCC3)[C@@H]2O)CC1 | -16.02
96 | Cc1cc(NCCOCCS(C)(=O)=O)nc2ccccc12 | -11.25
